Assay outcomes as filed in PubChem BioAssay.
HCV inhibitor: HCV inhibition. Huh7.5.1 HCVcc-Cre infection, luciferase reporter, 44 h. Potency, µM (titrated, usually from 41.8 µM), usual class: inhibitors. hit rate 3.4% among 340,000
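Luciferase read-out (15 sec integration) after a 15 min room-temperature substrate step quantifies HCVcc-Cre infection. Cells, 1,000 per well, had compound added 4 h post-plating, then virus at ~0.5 moi, and were cultured 44 h.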
Pf growth 96h: inhibits malaria parasite growth, 96 h | P. falciparum luciferase reporter growth, 96 h | Potency, µM (doses to about 28.7 µM), most hits filed as inhibitors | hit rate 6.9% among 320,000 | AID 504834
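Readout is luminescence from an integrated firefly luciferase in P. falciparum. Red cells, 2% hematocrit and 0.05% parasitemia final, were cultured with compound through two parasite generations (96 hours) at 37 C, 5% CO2.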
AMA1 RON2 block: disrupts binding of P. falciparum AMA1 to RON2; AlphaScreen AMA1-biotinylated RON2 peptide binding; Potency, µM (series often up to 58.2 µM), hits mostly inhibitors; hit rate 0.2% among 360,000; AID 720542; further: nearly all actives have a fitted effect of over 45% in size
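AMA1 (3D7) with his tag at 25 nM final met compounds first, then biotinylated RON2 peptide at 25 nM; detection used donor plus acceptor beads, 10 µg/mL apiece, read by AlphaScreen after 30 min at room temperature.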
Shiga toxin inh: inhibitors of Shiga toxin in Vero cells | inhibition, % at 38.7 µM | Vero cells, Shiga toxin protein synthesis inhibition reporter | hit rate 9.2% among 290,000; in the data active means inhibition mostly above about 28%, no sharp cut-off; inactive means mostly below about 43%
Cycloheximide cs: counter-screen for Shiga toxin inhibitors: cycloheximide protein synthesis inhibition; max response, %; hit rate 12% among 300,000; AID 2314; cell reporter, cycloheximide protein synthesis inhibition counterscreen; in the data active means max response mostly above about 13%, no sharp cut-off; inactive means mostly below about 14%; further: read at 38.3 µM for the half of the compounds with a filed dose
Pf growth 48h: P. falciparum growth inhibition at 48 hours (one generation); P. falciparum luciferase growth in erythrocytes, 48 h; Potency, µM (titrated, usually from 28.7 µM), actives largely listed as inhibitors; hit rate 5.9% among 310,000; AID 504832
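Compounds are pin-transferred into medium, infected erythrocytes (2% hematocrit, 0.1% parasitemia final) are added, and plates sit one parasite generation at 37 C in 5% CO2. Detection reagent is then added and luminescence measured.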
Large screens that a line does not name were inactive. Most compounds without a hit are left out; they make up all but 21% or so of the library. Unless noted, the call rests on the fitted dose curve; in most records, active means well fitted curve in the direction sought with a large enough effect; inconclusive means small, poorly fitted or top-dose-only effect, or another doubt; inactive means no such curve, though single readings can be large; an effect the other way counts as inactive or inconclusive.

O=C(Nc1ccc(NC(=O)C2CC2)cc1)c1ccco1	Shiga toxin inh 62.8, Cycloheximide cs 42.7
COc1ccccc1C(=O)COC(=O)c1ccc(N(C)C)cc1	Shiga toxin inh 94, Cycloheximide cs 35
Cc1ccc(NC(=O)CSc2nc(O)cc(=O)n2C)cc1	none
Cn1c(SCC(=O)Nc2cccc3ccccc23)nc(O)cc1=O	Pf growth 96h inconclusive, Pf growth 48h 10.4µM
CC(C)n1nnnc1C1c2ccccc2C(=O)N1C1CC1 (configuration not stated)	none (no result: HCV inhibitor, Pf growth 96h, Shiga toxin inh, Cycloheximide cs, Pf growth 48h)
Cc1cccc(Nc2nc(-c3ccccn3)cs2)n1	HCV inhibitor 7.1µM, Shiga toxin inh 63, Cycloheximide cs 37, Pf growth 48h inconclusive
COc1ccc(CC(=O)NCc2ccccc2)cc1S(=O)(=O)N1CCOCC1	Pf growth 96h inconclusive
Cc1cc2nc(-c3ccc(SCC(=O)Nc4ccc(S(=O)(=O)NC5CC5)cc4)nc3)[nH]c2cc1C	HCV inhibitor inconclusive, Shiga toxin inh 70, Cycloheximide cs 46, Pf growth 48h inconclusive
COc1ccc(S(=O)(=O)Nc2cccc3c2O[C@H](CN(C)S(=O)(=O)c2ccccc2)[C@@H](C)CN([C@H](C)CO)C3=O)cc1	none (no result: Pf growth 96h, Shiga toxin inh, Cycloheximide cs, Pf growth 48h)
CCNC(=O)C1(C)CCN(C(=O)c2ccccc2C(F)(F)F)C1 (configuration not stated)	none (no result: HCV inhibitor, Pf growth 96h, Shiga toxin inh, Cycloheximide cs, Pf growth 48h)
Cc1c(C(=O)N2CCN(c3ccccc3F)CC2)sc2nc(-c3ccccc3)cn12	HCV inhibitor inconclusive, Pf growth 96h 1.9µM
CC(C)C(C(=O)NC1CCCC1)N1CCN(c2ncccc2C#N)CC1 (configuration not stated)	none (no result: HCV inhibitor, Pf growth 96h, Shiga toxin inh, Cycloheximide cs, Pf growth 48h)
CCCC(=O)Nc1cc(C)c(NC(=O)c2ccccn2)cn1	Shiga toxin inh 86, Cycloheximide cs 28
COc1ccc(N2Cc3ccccc3C2=NC(=O)c2ccc(C)cc2)cc1OC	Pf growth 96h inconclusive, Pf growth 48h inconclusive
C/C(=N\NC(=S)Nc1cccc(C)c1)c1ccccc1	HCV inhibitor inconclusive, Pf growth 96h 5.2µM, Pf growth 48h inconclusive
Cc1sc2ncnc(OCC(=O)NC3CCS(=O)(=O)C3)c2c1C (configuration not stated)	none
CCC(=O)NCCc1nc2cc(NC(=O)c3ccco3)ccc2n1C	Pf growth 96h inconclusive, Shiga toxin inh 44, Cycloheximide cs 15
O=C(CN1C(=O)NC(c2ccccc2)(c2ccccc2)C1=O)NCc1ccccc1	Pf growth 96h inconclusive (no result: Shiga toxin inh, Cycloheximide cs)
CCN(CC(=O)NC1CCS(=O)(=O)C1)C(C)C(=O)Nc1ccc(F)cc1 (configuration not stated)	none (no result: Shiga toxin inh, Cycloheximide cs)
COc1cccc(OC)c1C(=O)Nc1ccc2nc(C)c(C)nc2c1	Pf growth 96h inconclusive
Cc1ccc(-c2nc3c4ccccc4ccn3c2CN2CCCCC2)cc1	Shiga toxin inh 59, Cycloheximide cs 32, Pf growth 48h 9.3µM
CCC1=Nc2cc(C(=O)NCCN3CCCC3)ccc2Sc2ccccc21	HCV inhibitor inconclusive, Pf growth 96h 2.3µM, Pf growth 48h inconclusive
CNc1nc(Oc2cccc(F)c2)c2sccc2n1	none (no result: HCV inhibitor, Pf growth 96h, Shiga toxin inh, Cycloheximide cs, Pf growth 48h)
CCC(=O)c1ccc(OCC(O)Cn2nnc3ccccc32)cc1 (configuration not stated)	Shiga toxin inh 65, Cycloheximide cs 45
O=C(NCc1ccccc1)c1cc(C2CCCN(C(=O)C3CCCCC3)C2)on1 (configuration not stated)	none (no result: HCV inhibitor, Pf growth 96h, Shiga toxin inh, Cycloheximide cs, Pf growth 48h)
CCOCc1c(C(=O)N2CCN(CCOc3ccc(Cl)cc3)CC2)oc2ccccc12	HCV inhibitor 5.62µM, AMA1 RON2 block inconclusive, Pf growth 48h inconclusive (no result: Shiga toxin inh, Cycloheximide cs)
Cc1cccc(SC2CCN(C(=O)C3CCC(=O)N(C4CC4)C3)CC2)c1 (configuration not stated)	Pf growth 96h inconclusive
CC[C@@]12C(=O)N(c3ccc(OC)cc3)C(=O)N1[C@H](c1cccc(C)c1)[C@@H]1C(=O)N(Cc3ccccc3)C(=O)[C@@H]12	Pf growth 96h 13µM, Pf growth 48h inconclusive
O=C(/C=C/c1ccc(S(=O)(=O)N2CCOCC2)cc1)N1CCN(c2ccc(F)cc2)CC1	Pf growth 96h inconclusive, Pf growth 48h 7.4µM
CC[C@@]12CCCN3CCc4c(n(c5ccccc45)[C@](O)(C(=O)OC)C1)C32 (some centres not stated)	Pf growth 96h inconclusive (no result: HCV inhibitor, AMA1 RON2 block, Shiga toxin inh, Cycloheximide cs)
O=c1[nH]c(/C=C/c2ccc(Br)cc2)nc2ccccc12	Shiga toxin inh 85, Cycloheximide cs 45
CC(C)(CC(=O)O)CC(=O)N1CCCN(c2nc3ccc(Cl)cc3s2)CC1	Shiga toxin inh 67, Cycloheximide cs 16
COCc1cc(=O)n2c([nH]c3ccccc32)c1C#N	Pf growth 96h inconclusive
Cc1cc(C)c2nc(N3CCCC(C(=O)NCCCN4CCOCC4)C3)sc2c1 (configuration not stated)	HCV inhibitor inconclusive (no result: Pf growth 96h)
CSC(=S)N/N=C(\C)c1ccccc1	Pf growth 96h inconclusive, Shiga toxin inh 50, Cycloheximide cs 28, Pf growth 48h inconclusive
N#CC(C(=O)C1CCCCC1)c1nc2ccccc2[nH]1 (configuration not stated)	HCV inhibitor 10µM, Pf growth 96h inconclusive, Pf growth 48h inconclusive
CCOc1cc2[nH]c(=S)n(CCC(=O)N3CCc4ccccc4C3)c(=O)c2cc1OCC	Pf growth 96h 9.3µM, Pf growth 48h inconclusive
CCn1cc(C(=O)N2CCN(c3ccccc3F)CC2)c(=O)c2ccc(C)nc21	none
O=S(=O)(c1ccc(Oc2ccccc2)cc1)N1CCOCC1	HCV inhibitor inconclusive (no result: Pf growth 96h)
Cc1cccc(N2CCN(C(=O)C3CCN(S(=O)(=O)N4CCOCC4)CC3)CC2)c1C	HCV inhibitor 10µM, Pf growth 96h inconclusive
CN(CC(=O)Nc1ccc(F)c(F)c1F)C(=O)C1CCCC1	Pf growth 96h inconclusive (no result: Shiga toxin inh, Cycloheximide cs)
Cc1cccc(OCc2n(CC(=O)OC3CC(C)CCC3C(C)C)c3ccccc3[n+]2C)c1 (configuration not stated)	Pf growth 48h 2.3µM
CC1(C)CCC/C(=C\c2ccccc2)C1=O	none (no result: Shiga toxin inh, Cycloheximide cs)
COc1ccc(-n2nnnc2CNC(=O)C(=O)c2c(C)[nH]c3ccccc23)cc1	Pf growth 48h inconclusive (no result: Shiga toxin inh, Cycloheximide cs)
CCO[C@@H]1OC(C(=O)N2CCN(Cc3ccc4c(c3)OCO4)CC2)=C[C@H](c2coc3ccccc3c2=O)[C@H]1CCCO	Pf growth 96h inconclusive, Pf growth 48h inconclusive
Cc1ccc(CNCc2ccccc2Cl)cc1	Cycloheximide cs 16 (no result: Pf growth 48h)
CCCCn1c(N)c(N(CC(C)C)C(=O)c2cc(-c3ccc(OC)c(OC)c3)nc3ccccc23)c(=O)[nH]c1=O	Pf growth 96h inconclusive, Pf growth 48h 1.31µM (no result: Shiga toxin inh, Cycloheximide cs)
Cc1ccc(C(O)c2ncc(-c3ccccc3F)[nH]2)c(C)c1 (configuration not stated)	none (no result: HCV inhibitor, Pf growth 96h, Shiga toxin inh, Cycloheximide cs, Pf growth 48h)
COc1ccc(S(=O)(=O)N(C)C[C@H]2OCc3cn(nn3)CCCC(=O)N([C@@H](C)CO)C[C@@H]2C)cc1	none (no result: HCV inhibitor, Pf growth 96h, Shiga toxin inh, Cycloheximide cs, Pf growth 48h)
CN1C[C@@H]2[C@@H]3C(=O)N(C)C(=O)[C@@H]3[C@](Cc3ccccc3)(C1=O)N2C(=O)c1ccc(F)cc1	none (no result: Pf growth 96h, Shiga toxin inh, Cycloheximide cs, Pf growth 48h)
Cc1c(Nc2ncnc3nc[nH]c23)c(=O)n(-c2ccccc2)n1C	none
Cc1ccc(NC(=O)c2ccc(CSc3nnnn3C)cc2)cc1	HCV inhibitor inconclusive, Shiga toxin inh 140.5, Cycloheximide cs 37.4
CC(C)(C)c1ccc(CC(=O)N2CCC2(C)C(=O)O)cc1 (configuration not stated)	none (no result: HCV inhibitor, Pf growth 96h, Shiga toxin inh, Cycloheximide cs, Pf growth 48h)
CCOC(=O)C1=C(Nc2cccc(Cl)c2)OCC1=O	Pf growth 96h 9.3µM
